# Assay outcomes: PubChem, National Center for Advancing Translational Sciences (NCATS)
# This is a sample that favours compounds with a hit; in the whole collection about 17% have one here.
# ClpP mod = qHTS Assay for Activators of ClpP | purified B. subtilis ClpP, FRET peptide cleavage, 20 min | Potency, µM (series often up to 57.5 µM) | 340,000 tested, 1.9% active | AID 651965, 2013; active = well fitted falling curve with a large enough effect; inconclusive = small, poorly fitted or top-dose-only effect; inactive = no such curve, though single readings can be large or run the other way; also: the source files actives as falling curves though it sought activators and does not explain the sign; nearly all actives have a fitted effect of over 65% in size
#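 Purified B. subtilis ClpP, 10 microg/mL final in Tris/HCl pH8 with KCl, BSA, glycerol and Tween-20, cleaved an Abz/nitrotyrosine-quenched decapeptide. Fluorescence (ex 320, em 430) was read at 0 and 20 min at room temperature. Delta was normalized to 5.8 microM ADEP and DMSO/no-enzyme controls.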
# TDP1 block = blocks human tyrosyl-DNA phosphodiesterase 1; recombinant TDP1, AlphaScreen DNA substrate cleavage; Potency, µM (titrated, usually from 130 µM), actives largely listed as inhibitors; AID 485290; 350,000 tested, 0.28% active; also: nearly all actives have a fitted effect of over 40% in size
# Target sequence (Q9NUW8 whole entry, looked up): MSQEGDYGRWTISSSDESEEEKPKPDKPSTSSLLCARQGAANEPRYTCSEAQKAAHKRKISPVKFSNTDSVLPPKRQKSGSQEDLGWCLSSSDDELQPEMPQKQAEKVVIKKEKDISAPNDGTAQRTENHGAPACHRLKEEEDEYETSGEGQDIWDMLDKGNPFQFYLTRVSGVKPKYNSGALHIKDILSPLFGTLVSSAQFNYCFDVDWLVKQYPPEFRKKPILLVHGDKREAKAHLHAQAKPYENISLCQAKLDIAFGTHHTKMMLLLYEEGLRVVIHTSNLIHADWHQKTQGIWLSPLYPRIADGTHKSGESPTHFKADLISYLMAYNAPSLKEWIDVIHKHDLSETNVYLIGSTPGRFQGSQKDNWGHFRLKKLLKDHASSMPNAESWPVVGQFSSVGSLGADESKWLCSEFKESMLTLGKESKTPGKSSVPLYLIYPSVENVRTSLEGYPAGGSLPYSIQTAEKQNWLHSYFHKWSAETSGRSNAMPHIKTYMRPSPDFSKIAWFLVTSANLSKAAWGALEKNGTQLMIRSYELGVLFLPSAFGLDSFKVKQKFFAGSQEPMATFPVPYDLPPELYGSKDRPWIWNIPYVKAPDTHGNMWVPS
#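 AlphaScreen read-out: signal falls as enzyme removes the 3' tyrosine-FITC from a 5'-biotinylated DNA oligo (15 nM, 5 min, RT). Enzyme was E. coli-made recombinant Tdp1 at 1 nM, exposed to compound for 15 min beforehand; beads 10 ug/ml, 10 min.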
# DT40 TDP1 no CPT = qHTS for Inhibitors of human tyrosyl-DNA phosphodiesterase 1 (TDP1): qHTS in cells in absence of CPT | DT40 Tdp1-/- hTDP1 cells, no CPT, ATP luminescence, 48 h | Potency, µM (series often up to 46.2 µM), most hits filed as inhibitors | AID 686978, 2013 | 420,000 tested, 15% active; also: nearly all actives have a fitted effect of over 55% in size
#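 A cellular qHTS used chicken DT40 cells lacking endogenous Tdp1 but carrying stably transfected human TDP1. Compounds were applied without camptothecin, and cell growth kinetics were judged by ATP-dependent luminescence after ≥48 hr.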
# DT40 TDP1 CPT = growth inhibition of DT40 Tdp1-/-;hTDP1 cells with camptothecin (screen for TDP1 inhibitors); chicken DT40 Tdp1-/-;hTDP1 cells + 20 nM CPT, ATP luminescence, 48 h; Potency, µM (highest dose often 46.2 µM), usual class: inhibitors; 420,000 tested, 12% active; also: nearly all actives have a fitted effect of over 55% in size
#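 Cell growth measured by CellTiter-Glo luminescence after a minimum 48 h, 37 C compound exposure with 20 nM CPT in Tdp1-knockout DT40 cells stably expressing hTDP1, seeded 400/well; qHTS titration format.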
# A number is an active result; i = inactive; ? = inconclusive; nt = not tested or not shown; [ ] = dose if it differs, or a comment. Unless noted, calls follow the shape of the dose curve; as a rule, active = well fitted curve in the direction sought with a large enough effect; inconclusive = small, poorly fitted or top-dose-only effect, or another doubt; inactive = no such curve, though single readings can be large; an effect the other way counts as inactive or inconclusive.
SMILES,ClpP mod,TDP1 block,DT40 TDP1 no CPT,DT40 TDP1 CPT
COc1ccc(NC(=O)COc2ccc3c(C)cc(=O)oc3c2)cc1S(=O)(=O)N1CCCCC1,nt,i[0.505 µM],?,?
Cc1ccc(S(=O)(=O)NCCC(=O)N2CCCCC2)cc1,nt,i,nt,nt
CC1=CC(C)(C)n2c(O)c(C3=NC(=S)NC3=O)c3cc(OC(=O)c4cccc5ccccc45)cc1c32,i,i,23.1µM,?
O=C(CN(Cc1ccccc1)C(=O)CNS(=O)(=O)c1ccc(F)cc1)NCc1ccco1,nt,nt,?,i
Cc1ccccc1CN1CCN(C(=O)[C@H]2O[C@@H](n3cnc4c(N)ncnc43)[C@H](O)[C@@H]2O)CC1,i,nt,?,?
CC1CN(CC(=O)Nc2nc3ccccc3s2)CC(C)O1 (centres undefined),i,nt,i,i
CC(=O)N1CCc2ccc([N+](=O)[O-])cc21,nt,nt,i,i
COc1ccc(O)c(-c2nc3ccccc3c(=O)n2Cc2ccccc2)c1,nt,i,nt,nt
CCn1ncc(/C=C/C(=O)Nc2c(C)nn(Cc3ccc(Cl)cc3Cl)c2C)c1C,i,i,15µM,15µM
CCOc1ccc(CCNC(=O)c2ccc(CS(=O)Cc3cccc(Cl)c3)o2)cc1 (centres undefined),i,i,15µM,?
COc1ccc(C(=O)Nc2ccccc2N2CCOCC2)cc1S(=O)(=O)N1CCCC1,i,i,18.4µM,?
C=CC(C)(C)c1c2c(c(O)c3c(=O)c4ccc(O)c(O)c4oc13)C=CC(C)(C)O2,nt,i,i[9.04 µM],i[9.04 µM]
COCCCn1c(C(=O)Nc2ccc3c(c2)OCO3)cc2c(=O)n3ccccc3nc21,i,i,26µM,18µM
Cc1cccc(N(C)C(=O)Cc2c(C(=O)O)[nH]c3ccccc23)c1,i,i,?,?
Cc1cc(CN(C)C(=O)c2cc(COc3ccc(F)cc3Cl)on2)n[nH]1,i,i,?,i
COc1ccc(Nc2nc(N)nc(CCl)n2)cc1,i,i,?,23µM
Cc1ccc(C)c(C(O)c2ncc(-c3ccccc3F)[nH]2)c1 (centres undefined),i,nt,?,?
COc1cccc(/C=N/Nc2ncnc(Cl)c2N)c1O,i,i,0.517µM,0.82µM
O=C(NCc1ccccc1)C1=C[C@H](c2ccc3c(c2)OCO3)C[C@H](OCc2ccc(CO)cc2)O1,i,nt,?,6.5µM
COc1ccc(Cn2c(SCc3ccc(C(=O)NCc4cccs4)cc3)nc3cccnc32)cc1,28µM,i,i,?
FC(F)(F)c1ccccc1-c1ccc2ncnc(NC3CC3)c2c1,nt,nt,20.6µM,23.1µM
COC(=O)c1cccc(-n2sc3ccccc3c2=O)c1,i,i,3.3µM,2.1µM
CC(C)(C)c1ccc(C(=O)N2CCN(C(=O)C3CCCCC3)CC2)cc1,i,i,?,15µM
Cc1ccc(-c2noc(CNC(=O)COc3ccccc3C)n2)cc1,i,i,i,i
CC(=O)OCC1OC(Sc2cccc3cccnc23)C(OC(C)=O)C(OC(C)=O)C1OC(C)=O (centres undefined),16µM,i,?,?
SMILES,ClpP mod,TDP1 block,DT40 TDP1 no CPT,DT40 TDP1 CPT
Cc1ccc(C(C)(C)C)c(OCCOCCN2CCCC2)c1,i,i,?,15µM
COc1ccc(Cl)cc1NC(=O)CN(C)C(=O)c1ccc(OCc2ccccc2)c(OC)c1,i,nt,23µM,?
C[C@H](CO)N1C[C@H](C)[C@@H](CN(C)C(=O)Nc2ccc3c(c2)OCO3)Oc2c(NC(=O)Nc3ccc(C(F)(F)F)cc3)cccc2C1=O,i,i,?,13µM
Cn1cc(-c2nc3cnc(N4CCOCC4)nc3n(C3CC3)c2=O)c2ccccc21,nt,nt,i,i
CCCCCCCCCCCCCCCC(=O)NC(C)C,nt,i,i,i
Cc1csc(CNc2ncnc3ccc(-c4cccc(Cl)c4)cc23)c1,nt,i,nt,nt
CCn1c(SCC(=O)Nc2ccc(NC(=O)c3ccco3)c(OC)c2)nc2ccccc2c1=O,28µM,?,i,i
CCCCCn1c(SCc2cccc(C)c2)nc2c1c(=O)[nH]c(=O)n2C,i,nt,?,?
COc1ccc2nc(Nc3nc(C)c(CCC(C)C)c(=O)[nH]3)nc(C)c2c1,i,i,18.4µM,?
OC[C@H]1O[C@@H](n2cnc3c(N[C@H]4C[C@H]5CC[C@@H]4C5)ncnc32)[C@H](O)[C@@H]1O,nt,i,i,i
O=C(C1CCC(=O)N(C2CC2)C1)N1CCN(c2cccc(Cl)c2)CC1 (centres undefined),i,i,i,i
CC(C)c1ccc(NC(=O)C2CSC3(C)CCC(=O)N23)cc1 (centres undefined),i,i,i,?
COC(=O)c1cc2nc(-c3ccc(C)cc3)cc(C(F)(F)F)n2n1,nt,i,i,i
COc1ccc(CN(C)C(=O)C2CC(=O)N(c3ccc4c(c3)OCCO4)C2)cc1 (centres undefined),i,nt,?,i
COC(=O)[C@]1(Cc2ccccc2)N[C@H](CN(C)C(=O)Nc2ccc(F)cc2)[C@@H]2C(=O)N(Cc3ccccc3)C(=O)[C@@H]21,i,i,15µM,?
